# Measured values reported in PubChem BioAssay AID1729 (National Center for Advancing Translational Sciences (NCATS), 2009).
# Results filed as inconclusive are left out. The source made the active and inactive calls. Calls follow the shape of the dose curve; as a rule, active = well fitted curve in the direction sought with a large enough effect; inconclusive = small, poorly fitted or top-dose-only effect, or effect the other way, or another doubt; inactive = no such curve, though single readings can be large or run the other way.
# Target: Epidermal growth factor receptor (Homo sapiens) (UniProt P00533)
# Sequence (P00533 whole entry T790M, looked up): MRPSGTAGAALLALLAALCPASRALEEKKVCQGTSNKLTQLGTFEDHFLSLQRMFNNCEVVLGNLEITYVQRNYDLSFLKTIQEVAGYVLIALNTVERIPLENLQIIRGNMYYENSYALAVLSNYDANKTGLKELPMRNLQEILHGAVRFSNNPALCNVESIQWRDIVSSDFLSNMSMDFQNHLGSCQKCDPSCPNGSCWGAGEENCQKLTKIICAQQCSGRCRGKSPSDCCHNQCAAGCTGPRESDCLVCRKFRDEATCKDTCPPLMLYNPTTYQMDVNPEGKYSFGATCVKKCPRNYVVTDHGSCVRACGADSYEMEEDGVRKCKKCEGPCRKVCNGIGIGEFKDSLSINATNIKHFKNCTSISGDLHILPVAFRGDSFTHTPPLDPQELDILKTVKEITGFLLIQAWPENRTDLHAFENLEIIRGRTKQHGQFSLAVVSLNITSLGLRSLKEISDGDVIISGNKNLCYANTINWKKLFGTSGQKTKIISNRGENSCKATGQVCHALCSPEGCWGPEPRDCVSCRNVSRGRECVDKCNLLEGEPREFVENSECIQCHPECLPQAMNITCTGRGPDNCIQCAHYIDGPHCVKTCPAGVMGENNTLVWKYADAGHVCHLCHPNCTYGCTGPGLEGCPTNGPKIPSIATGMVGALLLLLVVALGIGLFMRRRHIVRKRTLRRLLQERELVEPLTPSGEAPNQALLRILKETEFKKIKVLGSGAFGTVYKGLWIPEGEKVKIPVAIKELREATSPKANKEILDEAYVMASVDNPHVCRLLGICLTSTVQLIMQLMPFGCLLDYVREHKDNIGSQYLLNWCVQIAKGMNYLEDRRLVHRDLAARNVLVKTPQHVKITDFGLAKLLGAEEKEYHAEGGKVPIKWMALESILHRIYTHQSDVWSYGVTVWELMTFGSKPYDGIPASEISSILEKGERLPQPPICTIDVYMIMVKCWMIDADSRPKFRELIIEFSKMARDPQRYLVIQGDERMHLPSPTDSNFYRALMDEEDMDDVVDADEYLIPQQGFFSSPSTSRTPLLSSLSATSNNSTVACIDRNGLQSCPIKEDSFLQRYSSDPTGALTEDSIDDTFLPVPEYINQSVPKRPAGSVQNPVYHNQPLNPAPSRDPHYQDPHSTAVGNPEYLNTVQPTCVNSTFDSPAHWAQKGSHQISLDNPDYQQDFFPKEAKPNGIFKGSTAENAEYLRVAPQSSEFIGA
# Assay: Assay for Inhibitors of the ERK Signaling Pathway using a Homogeneous Screening Assay: EGFR T790M Kinase Inhibition
# Excerpt: qHTS Assay for Inhibitors of the ERK Signaling Pathway using a Homogeneous Screening Assay
# NIH Chemical Genomics Center [NCGC]
# NIH Molecular Libraries Screening Centers Network [MLSCN]
# Assay Submitter (PI): Dr. Wei Zheng, NCGC/NIH
# The Ras/extracellular-signal-regulated kinase (ERK) mitogen activated protein (MAP) kinase signaling pathway (ERK1/2 cascade) plays is a key role in transmitting signals from the cell surface to the nucleus (Nishida and Gotoh 1993; Chang and Karin, 2001). The cascade is initiated by the small G-protein Ras, which recruits Raf […], where activation occurs. Alternatively, this pathway can be activated by elevating intracellular cAMP.
# Activation of the ERK pathway is essential in increased cell division and cell survival. Sustained and constitutive activation of the ERK pathway, however, has been linked to uncontrolled cell proliferation, increased cell survival, and tumor progression. Thus, the ERK has been as an attractive target for cancer chemotherapy in the past few years (Sebolt-Leopold and Herrera, 2004). […]
# The HTRF kinase assay (components supplied as kit by Cisbio) was chosen for the EGFR and EGFR mutant enzyme assays that applied the time resolved fluorescence resonance energy transfer (TR-FRET) principle. […]
row,SMILES,outcome
1,CCn1nc(-c2ccccc2)nc2c(=O)n(C)c(=O)nc1-2,inactive
2,Cc1nc2c(=O)n(C)c(=O)nc-2n(C)n1,inactive
